The text below walks through data of publication PMC11102866, “Nucleosome-bound NR5A2 structure reveals pioneer factor mechanism by DNA minor groove anchor competition”.

The labels stand for the following.
B1: 14 (nucleosome)
DNA 1: ATCCTGGAGAATCCCGTCAAGGCCACCGCTCAATTGGTCGTAGACAGCTCTAGCACCGCTTAAACGCACGTACGCGCTGTCCCCCGCGTTTTAACCGCCAAGGGGATTACTCCCTAGTCTCCAGGCACGTGTCAGATATATACATCCTGTGAT
DNA 2: ATCACAGGATGTATATATCTGACACGTGCCTGGAGACTAGGGAGTAATCCCCTTGGCGGTTAAAACGCGGGGGACAGCGCGTACGTGCGTTTAAGCGGTGCTAGAGCTGTCTACGACCAATTGAGCGGTGGCCTTGACGGGATTCTCCAGGAT
modifications: reconstituted with mouse histones H2A, H2B, H3.3 and H4
B2: 122 (nucleosome)
DNA 1: ATCCTGGAGAATCCCGGTGCCGAGGCCGCTCAATTGGTCGTAGACAGCTCTAGCACCGCTTAAACGCACGTACGCGCTGTCCCCCGCGTTTTAACCGCCAAGGGGATTACTCCCTAGTCTCCAGTCAAGGCCAAGATATATACATCCTGTGAT
DNA 2: ATCACAGGATGTATATATCTTGGCCTTGACTGGAGACTAGGGAGTAATCCCCTTGGCGGTTAAAACGCGGGGGACAGCGCGTACGTGCGTTTAAGCGGTGCTAGAGCTGTCTACGACCAATTGAGCGGCCTCGGCACCGGGATTCTCCAGGAT
modifications: reconstituted with mouse histones H2A, H2B, H3.3 and H4
B3: 124 (nucleosome)
DNA 1: ATCCTGGAGAATCCCGGTGCCGAGGCCGCTCAATTGGTCGTAGACAGCTCTAGCACCGCTTAAACGCACGTACGCGCTGTCCCCCGCGTTTTAACCGCCAAGGGGATTACTCCCTAGTCTCCAGGCTCAAGGCCAATATATACATCCTGTGAT
DNA 2: ATCACAGGATGTATATATTGGCCTTGAGCCTGGAGACTAGGGAGTAATCCCCTTGGCGGTTAAAACGCGGGGGACAGCGCGTACGTGCGTTTAAGCGGTGCTAGAGCTGTCTACGACCAATTGAGCGGCCTCGGCACCGGGATTCTCCAGGAT
modifications: reconstituted with mouse histones H2A, H2B, H3.3 and H4
B4: 125 (nucleosome)
DNA 1: ATCCTGGAGAATCCCGGTGCCGAGGCCGCTCAATTGGTCGTAGACAGCTCTAGCACCGCTTAAACGCACGTACGCGCTGTCCCCCGCGTTTTAACCGCCAAGGGGATTACTCCCTAGTCTCCAGGCATCAAGGCCATATATACATCCTGTGAT
DNA 2: ATCACAGGATGTATATATGGCCTTGATGCCTGGAGACTAGGGAGTAATCCCCTTGGCGGTTAAAACGCGGGGGACAGCGCGTACGTGCGTTTAAGCGGTGCTAGAGCTGTCTACGACCAATTGAGCGGCCTCGGCACCGGGATTCTCCAGGAT
modifications: reconstituted with mouse histones H2A, H2B, H3.3 and H4
B5: 123 (nucleosome)
DNA 1: ATCCTGGAGAATCCCGGTGCCGAGGCCGCTCAATTGGTCGTAGACAGCTCTAGCACCGCTTAAACGCACGTACGCGCTGTCCCCCGCGTTTTAACCGCCAAGGGGATTACTCCCTAGTCTCCAGGTCAAGGCCAGATATATACATCCTGTGAT
DNA 2: ATCACAGGATGTATATATCTGGCCTTGACCTGGAGACTAGGGAGTAATCCCCTTGGCGGTTAAAACGCGGGGGACAGCGCGTACGTGCGTTTAAGCGGTGCTAGAGCTGTCTACGACCAATTGAGCGGCCTCGGCACCGGGATTCTCCAGGAT
modifications: reconstituted with mouse histones H2A, H2B, H3.3 and H4
B6: 115 (nucleosome)
DNA 1: ATCCTGGAGAATCCCGGTGCCGAGGCCGCTCAATTGGTCGTAGACAGCTCTAGCACCGCTTAAACGCACGTACGCGCTGTCCCCCGCGTTTTAACCGCCAAGGGGATTACTCCCTAGTCAAGGCCAACGTGTCAGATATATACATCCTGTGAT
DNA 2: ATCACAGGATGTATATATCTGACACGTTGGCCTTGACTAGGGAGTAATCCCCTTGGCGGTTAAAACGCGGGGGACAGCGCGTACGTGCGTTTAAGCGGTGCTAGAGCTGTCTACGACCAATTGAGCGGCCTCGGCACCGGGATTCTCCAGGAT
modifications: reconstituted with mouse histones H2A, H2B, H3.3 and H4
B7: 121 (nucleosome)
DNA 1: ATCCTGGAGAATCCCGGTGCCGAGGCCGCTCAATTGGTCGTAGACAGCTCTAGCACCGCTTAAACGCACGTACGCGCTGTCCCCCGCGTTTTAACCGCCAAGGGGATTACTCCCTAGTCTCCATCAAGGCCACAGATATATACATCCTGTGAT
DNA 2: ATCACAGGATGTATATATCTGTGGCCTTGATGGAGACTAGGGAGTAATCCCCTTGGCGGTTAAAACGCGGGGGACAGCGCGTACGTGCGTTTAAGCGGTGCTAGAGCTGTCTACGACCAATTGAGCGGCCTCGGCACCGGGATTCTCCAGGAT
modifications: reconstituted with mouse histones H2A, H2B, H3.3 and H4

For the first experiment, the target named is NR5A2 wild type;histone octamer (Homo sapiens;, UniProt O00482;C0HKE1;Q6ZWY9;P84244;P62806 1-541;2-130;2-126;2-136;2-103, |). Put plainly: SeEN-seq (EMSA of nucleosome library followed by sequencing); 0.8 uM human NR5A2; 20 mM Tris-HCl pH 7.5, 120 mM NaCl, 1 mM MgCl2, 10 uM ZnCl2, 1 mM DTT, 100 ug/ml BSA, room temperature, 30 min; 0.1 uM nucleosome library; high values mean tight binding. In general terms: Mobility shift assays separate free from complexed probe on a gel.
As for B1, the binding signal is 3.44 log2 enrichment (bound/unbound, relative to Widom 601).

Consider B2, for which the binding signal was 0.909 log2 enrichment (bound/unbound, relative to Widom 601).

For B3, the binding signal is 3.87 log2 enrichment (bound/unbound, relative to Widom 601).

In the case of B4, the binding signal was 4.55 log2 enrichment (bound/unbound, relative to Widom 601).

Take B5: the binding signal is 1.01 log2 enrichment (bound/unbound, relative to Widom 601).

As to B6, the binding signal is 0.998 log2 enrichment (bound/unbound, relative to Widom 601).

With B7, the binding signal is 0.664 log2 enrichment (bound/unbound, relative to Widom 601).

For a further experiment, the target named is mouse Nr5a2 wild type;histone octamer (Mus musculus;, UniProt P45448;C0HKE1;Q6ZWY9;P84244;P62806 1-560;2-130;2-126;2-136;2-103, |). Put plainly: SeEN-seq (EMSA of nucleosome library followed by sequencing); 1.2 uM mouse Nr5a2; 20 mM Tris-HCl pH 7.5, 120 mM NaCl, 1 mM MgCl2, 10 uM ZnCl2, 1 mM DTT, 100 ug/ml BSA, room temperature, 30 min; 0.1 uM nucleosome library; high values mean tight binding.
On to B1, for which the binding signal was 2.91 log2 enrichment (bound/unbound, relative to Widom 601).

B2: the binding signal was 0.939 log2 enrichment (bound/unbound, relative to Widom 601).

Regarding B3, the binding signal is 2.91 log2 enrichment (bound/unbound, relative to Widom 601).

Turning to B4, the binding signal is 3.58 log2 enrichment (bound/unbound, relative to Widom 601).

Regarding B5, the binding signal was 1.41 log2 enrichment (bound/unbound, relative to Widom 601).

With B6, the binding signal was 1.02 log2 enrichment (bound/unbound, relative to Widom 601).

Regarding B7, the binding signal was 0.599 log2 enrichment (bound/unbound, relative to Widom 601).
